Reference: PubChem BioAssay (EPA / NIEHS)
Activity calls are given as the source filed them. How the source made its calls: active means hit-call score of the fitted dose curve at least 0.9, where 1 is the maximum; inactive means score below 0.9.

Molecular target: PGR (gene 5241) (UniProt P06401)
Test: TOX21_PR_LUC_Followup_Agonist: Tox21 HEK293 Progesterone Receptor (PR) Agonism Luciferase Follow-Up Assay (AID 2283937)
Description: TOX21_PR_LUC_Followup is a secondary assay for specificity for the TOX21_PR_BLA_Agonist assay. To differentiate true PR agonists from cytotoxic substances, this follow up assay is multiplexed with a cell viability assay.TOX21_PR_LUC_Followup_Agonist is one of one assay component(s) measured or calculated from the TOX21_PR_LUC_Followup assay. It is designed to make measurements of luciferase induction, a form of inducible reporter, as detected with bioluminescence signals by CellTiter-Glo Luciferase-coupled ATP quantitation technologyData from the assay component TOX21_PR_LUC_Followup_Agonist was analyzed into 1 assay endpoint. This assay endpoint, TOX21_PR_LUC_Followup_Agonist, was analyzed in the positive analysis fitting direction relative to DMSO as the negative control and baseline of activity. Using a type of inducible reporter, gain-of-signal activity can be used to understand changes in the reporter gene as they relate to the gene NR3C3. Furthermore, this assay endpoint can be referred to as a primary readout, because the performed assay has only produced 1 assay endpoint. To generalize the intended target to other relatable targets, this assay endpoint is annotated to the nuclear receptor target family, where the subfamily is steroidal.
Quality Control Precautions: Maintain cells below 85-90% confluence in culture medium. For assay purpose, the cells should be cultured in assay medium with 10% charcoal stripped FBS for 5 days with alternate day medium changed to fresh medium. Especially while in assay culture, the cells should not reach more than 85% confluence as they would become harder to detach if they reach over confluence.Assay Protocol: HEK293-PR-A-luc cells were dispensed at 3,000 cells/5 uL/well of culture medium into white wall/solid-bottom 1536-well plates using a Multidrop Combi (ThermoFisher Scientific, Waltham, MA) dispenser. After the assay plates were incubated at 37C and […] for 5 h, 23 nL of compounds dissolved in DMSO, positive controls or DMSO only was transferred to the assay plate by a Pintool station (Kalypsys, San Diego, CA). The plates were incubated at 37C and […] for 16 h. Then 4 uL of ONE-Glo reagent (Promega, Madison, WI) was added to each plate using a BioRAPTR Flying Reagent Dispenser (FRD) workstation (Beckman Coulter, Indianapolis, IN, USA) and luminescence was quantified on a ViewLux (PerkinElmer, Shelton, CT) plate reader after 30 min incubation at room temperature.

PGR (gene 5241), sequence (P06401 whole entry, looked up): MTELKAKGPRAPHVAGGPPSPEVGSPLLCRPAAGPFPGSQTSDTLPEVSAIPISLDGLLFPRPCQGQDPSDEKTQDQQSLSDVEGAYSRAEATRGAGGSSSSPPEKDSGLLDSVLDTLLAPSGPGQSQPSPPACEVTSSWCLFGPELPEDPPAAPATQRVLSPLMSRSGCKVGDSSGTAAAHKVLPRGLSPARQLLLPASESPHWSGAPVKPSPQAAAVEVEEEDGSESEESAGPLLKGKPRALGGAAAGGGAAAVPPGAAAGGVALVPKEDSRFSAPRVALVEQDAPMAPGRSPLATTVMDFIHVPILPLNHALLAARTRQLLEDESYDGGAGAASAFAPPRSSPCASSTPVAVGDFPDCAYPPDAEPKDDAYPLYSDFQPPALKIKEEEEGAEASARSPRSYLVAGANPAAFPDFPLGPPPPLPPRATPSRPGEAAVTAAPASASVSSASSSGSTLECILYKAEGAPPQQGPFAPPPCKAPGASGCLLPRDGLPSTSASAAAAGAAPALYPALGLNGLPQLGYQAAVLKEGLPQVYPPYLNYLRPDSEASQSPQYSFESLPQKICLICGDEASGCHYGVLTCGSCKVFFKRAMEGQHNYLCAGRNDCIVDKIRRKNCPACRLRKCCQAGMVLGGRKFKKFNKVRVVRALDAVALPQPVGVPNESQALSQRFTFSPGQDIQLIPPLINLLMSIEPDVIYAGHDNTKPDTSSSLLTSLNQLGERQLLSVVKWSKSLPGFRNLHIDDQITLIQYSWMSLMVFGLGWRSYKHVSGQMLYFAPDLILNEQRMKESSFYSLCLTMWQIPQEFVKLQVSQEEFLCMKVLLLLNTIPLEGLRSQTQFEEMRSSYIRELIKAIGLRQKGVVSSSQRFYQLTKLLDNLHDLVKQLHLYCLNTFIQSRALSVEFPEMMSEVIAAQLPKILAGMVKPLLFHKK

SMILES	outcome	AC50
O=C(Nc1ccc(Cl)c(Cl)c1)C1CC1	inactive	
Cc1cc(C)c(C=C2C(=O)Nc3ccccc32)[nH]1	inactive	
COC(=O)C1=C(C)NC(COC(N)=O)=C(C(=O)OC(C)C)C1c1cccc(Cl)c1Cl (configuration not stated)	inactive	
CC(C)C[C@H](NC(=O)[C@H](Cc1ccccc1)NC(=O)c1cnccn1)B(O)O	inactive	
NC(=O)n1c(O)c(C(=O)c2cccs2)c2cc(Cl)ccc21	inactive	
C=C1C(CCl)(CCl)C2(Cl)C(Cl)C(Cl)C1(Cl)C2(Cl)Cl (configuration not stated)		8970 nM (active)
CC(=O)OCC(=O)[C@@]1(O)CC[C@H]2[C@@H]3CCC4=CC(=O)C=C[C@]4(C)[C@H]3[C@@H](O)C[C@@]21C		2280 nM (active)
COC(=O)C1=C(C)NC(C)=C(C(=O)OCCN2CCN(C(c3ccccc3)c3ccccc3)CC2)C1c1cccc([N+](=O)[O-])c1 (configuration not stated)	inactive	
CCn1c2ccccc2c2cc([N+](=O)[O-])ccc21	inactive	
CC(=O)OCC(=O)[C@@]1(O)CC[C@H]2[C@@H]3CCC4=CC(=O)C=C[C@]4(C)[C@@]3(F)[C@@H](O)C[C@@]21C		123 nM (active)
CC(C)C[C@H](NC(=O)[C@H](CCc1ccccc1)NC(=O)CN1CCOCC1)C(=O)N[C@@H](Cc1ccccc1)C(=O)N[C@@H](CC(C)C)C(=O)[C@@]1(C)CO1	inactive	
Oc1ccc(N=Nc2ccccc2)cc1	inactive	
